SIRT5 inh: sirtuin-5 (human) deacylase inhibition. inhibition, % at 15 µM. 1.1% of 330,000 active. Purified SirT5, succinyl-peptide AMC, trypsin-coupled fluorescence. Q9NXA8; in the data active means inhibition above about 15%; inconclusive means no clear call, values can overlap the other calls
Target sequence (Q9NXA8 whole entry, looked up): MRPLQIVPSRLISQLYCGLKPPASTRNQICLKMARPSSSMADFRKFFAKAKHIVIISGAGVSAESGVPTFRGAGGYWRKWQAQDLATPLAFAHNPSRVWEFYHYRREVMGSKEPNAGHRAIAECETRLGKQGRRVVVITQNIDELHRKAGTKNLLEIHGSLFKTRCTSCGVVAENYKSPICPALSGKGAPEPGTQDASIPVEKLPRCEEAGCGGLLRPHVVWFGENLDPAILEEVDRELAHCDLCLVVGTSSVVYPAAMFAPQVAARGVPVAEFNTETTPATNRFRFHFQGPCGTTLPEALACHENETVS
Casp6 inh: inhibitors of human caspase-6 | purified caspase-6, Z-VEID-R110 cleavage fluorescence | inhibition, % at 12.5 µM | 0.53% of 350,000 active;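 active means mean inhibition across replicates at least about 35%, with every replicate also reaching that limit, limit read from the data; inconclusive means only one of the two criteria met; inactive means neither criterion met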
Target sequence (P55212 24-179 limits assumed): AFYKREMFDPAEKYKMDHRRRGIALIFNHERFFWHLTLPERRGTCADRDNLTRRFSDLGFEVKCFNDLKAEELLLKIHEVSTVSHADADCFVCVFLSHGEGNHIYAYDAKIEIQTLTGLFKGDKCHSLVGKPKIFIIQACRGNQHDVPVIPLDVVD
Target sequence (P55212 194-293 limits assumed): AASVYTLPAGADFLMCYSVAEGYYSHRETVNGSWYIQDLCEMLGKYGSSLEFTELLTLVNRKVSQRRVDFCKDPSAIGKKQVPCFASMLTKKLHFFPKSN
ARNT TACC3 PPI: disrupts binding between human ARNT and TACC3. AID 623870. inhibition, % at 9.99 µM. 0.66% of 390,000 active. AlphaScreen His-ARNT PAS-B/GST-TACC3 binding, luminescence; TACC3 fragment carries E629A point mutation. Q9Y6A5;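 active means mean inhibition of replicates at least 50% and at least half of replicates each reaching 50%; inconclusive means half or more replicates reach 50% but mean below 50%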
NSD2 inh: blocks human histone methyltransferase NSD2; O96028; NSD2 peptide methylation, AlphaScreen, 120 min; inhibition, % at 12.5 µM; 0.54% of 310,000 active; in the data active means inhibition above about 50%
PfHsp90 set2: inhibits growth of yeast expressing Plasmodium falciparum Hsp90; 0.32% of 310,000 active; S. cerevisiae expressing PfHsp90, BacTiter-Glo ATP, 48 h; yeast lacking PDR1 and PDR3 efflux regulators; inhibition, % at 9.4 µM; AID 504621;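 active means every replicate shows inhibition above about 80%, whatever the replicate mean, limit read from the data; inconclusive means mean inhibition reaches the set limit but some replicate falls short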
Large screens that a line does not name were inactive; ! = a repeat was not active. Most compounds without a hit are left out; they make up all but 2.1% or so of the library.

Cc1ccc(S(=O)(=O)N(C)C[C@H]2Oc3c(NC(=O)Nc4ccc5c(c4)OCO5)cccc3C(=O)N([C@@H](C)CO)C[C@H]2C)cc1	SIRT5 inh 15 (no result: NSD2 inh, PfHsp90 set2)
C[C@H](CO)N1C[C@H](C)[C@H](CN(C)Cc2ccc(Cl)c(Cl)c2)Oc2c(NC(=O)Nc3cccc4ccccc34)cccc2C1=O	none (no result: NSD2 inh, PfHsp90 set2)
Cc1ccc(CN2CCN(Cc3cnn(-c4ccc(Cl)cc4)c3)CC2CCO)o1 (centres undefined)	SIRT5 inh 26 (no result: NSD2 inh, PfHsp90 set2)
C[C@H](CO)N1C[C@H](C)[C@@H](CN(C)Cc2ccc(C(=O)Nc3ccccc3N)cc2)Oc2c(NC(=O)Nc3ccc4c(c3)OCO4)cccc2C1=O	none (no result: NSD2 inh, PfHsp90 set2)
O=C(NNC(=O)c1ccccc1F)c1ccc2nc[nH]c2c1	none
O=S(=O)(c1ccc(Cl)nc1)N1CCOCC1	ARNT TACC3 PPI 22.3 (no result: PfHsp90 set2)
C[C@H](CO)N1C[C@H](C)[C@@H](CN(C)C(=O)CC2CC2)Oc2ncc(C#CC(C)(C)O)cc2C1=O	none (no result: NSD2 inh, PfHsp90 set2)
O=C(c1ccc(Cl)cc1)C1CCCN(C(=O)c2csnn2)C1 (centres undefined)	SIRT5 inh 112.2
Cn1c(=O)c2cc(S(=O)(=O)NCCC(=O)NCc3ccccc3Cl)ccc2n(C)c1=O	ARNT TACC3 PPI 50 (no result: SIRT5 inh, Casp6 inh)
Cc1cccc(NC(=S)Nc2ccccn2)c1	SIRT5 inh 20
Cc1ccc(S(=O)(=O)N(C)C[C@@H]2Oc3c(NC(=O)NC4CCCCC4)cccc3C(=O)N([C@H](C)CO)C[C@@H]2C)cc1	ARNT TACC3 PPI active (no result: NSD2 inh, PfHsp90 set2)
Cc1ccc(OCC(=O)c2c(N)n(C)c(=O)n(C)c2=O)c([N+](=O)[O-])n1	Casp6 inh 35.1 (no result: ARNT TACC3 PPI)
O=C(O)c1c2c(nc3ccc(S(=O)(=O)N4CCC(C(=O)NCc5ccccc5Cl)CC4)cc13)CCCC2	Casp6 inh 44.2
C[C@@H]1CN([C@@H](C)CO)C(=O)c2cc(-c3cccc(F)c3)cnc2O[C@@H]1CN(C)Cc1ccncc1	SIRT5 inh 21 (no result: NSD2 inh, PfHsp90 set2)
Cc1ccc(NC(=S)N2CCC(NC(=O)c3ccc(C)cc3)CC2)cc1	none (no result: NSD2 inh)
COC(=O)c1cccc(NC(=O)c2ccc(OC)c(Cl)c2)c1	none (no result: PfHsp90 set2)
CN(C)C(=O)C[C@H]1CC[C@@H]2[C@H](COc3ccc(NC(=O)C4CCCC4)cc3C(=O)N2C)O1	none (no result: ARNT TACC3 PPI, NSD2 inh, PfHsp90 set2)
O=C(C[C@H]1C=C[C@H](NC(=O)CCN2CCCCC2)[C@@H](CO)O1)Nc1ccccc1	none (no result: ARNT TACC3 PPI, NSD2 inh, PfHsp90 set2)
CN(CC(=O)Nc1ccc(Cl)c(Cl)c1)C(=O)c1ccccc1SCC(=O)N1CCCC1	none (no result: SIRT5 inh, ARNT TACC3 PPI, PfHsp90 set2)
Cc1ccc(-c2cnc3c(c2)C(=O)N([C@H](C)CO)C[C@H](C)[C@@H](CN(C)Cc2ccccc2F)O3)cc1	SIRT5 inh 13! (no result: NSD2 inh, PfHsp90 set2)
O=C(c1cc(COc2ccc(F)cc2Cl)on1)N1CC[C@@H]2CCCC[C@H]2C1	SIRT5 inh 33.7
COCC#Cc1cnc2c(c1)C(=O)N([C@@H](C)CO)C[C@@H](C)[C@@H](CN(C)C(=O)c1ccc(F)cc1)O2	SIRT5 inh 31 (no result: NSD2 inh, PfHsp90 set2)
Cc1ccc(S(=O)(=O)N(C(=O)c2ccncc2)c2ccc(OC(=O)c3ccncc3)cc2)c(C)c1	PfHsp90 set2 89
CCOC(=O)CSc1nc(C)c2cc(C)c(C)cc2n1	SIRT5 inh 17
C#CCOCCOCCOCCNc1nc(N2CCN(C(=O)CCCCCCCCCCNC(=O)[C@H]([C@@H](C)CC)n3cc(CCCCCN)nn3)CC2)nc(N2CCN(C(=O)CCCCCCCCCCNC(=O)[C@H](CCCCN)n3cc(CCCC(=O)O)nn3)CC2)n1	none (no result: SIRT5 inh, Casp6 inh, NSD2 inh)
O=c1[nH]nc(N=Nc2c(O)[nH]c3ccc(F)cc23)c(=O)[nH]1	ARNT TACC3 PPI 63
COc1ccccc1NC(=O)N[C@@H]1C=C[C@@H](CC(=O)N[C@@H](C)c2ccccc2)O[C@H]1CO	none (no result: NSD2 inh, PfHsp90 set2)
CCCC#Cc1cnc2c(c1)C(=O)N([C@@H](C)CO)C[C@@H](C)[C@@H](CN(C)C(=O)c1cccnc1)O2	none (no result: NSD2 inh, PfHsp90 set2)
COc1ccccc1-c1cn(CC[C@@H]2CC[C@@H](NC(=O)C3CCCC3)[C@H](CO)O2)nn1	none (no result: ARNT TACC3 PPI, NSD2 inh, PfHsp90 set2)
CN(C)c1ccc2c(O)cc(=O)n(C)c2c1	none (no result: SIRT5 inh, Casp6 inh)
COc1cc2c(C#N)c(N3CCCCC3)nc(N)c2c(N)n1	none (no result: SIRT5 inh, Casp6 inh, ARNT TACC3 PPI)
O=C(C1CCOCC1)N1C[C@@H]2[C@H](c3ccccc31)[C@H](CO)N2Cc1ccccc1F	SIRT5 inh 15 (no result: NSD2 inh, PfHsp90 set2)
Cc1ccc(C(c2c(NC(=O)c3ccco3)sc(C)c2C)N2CCOCC2)cc1 (centres undefined)	none (no result: SIRT5 inh, ARNT TACC3 PPI, PfHsp90 set2)
CC1=NNC(=O)/C1=C\c1cn(-c2ccccc2)nc1-c1cccs1	PfHsp90 set2 110 (no result: NSD2 inh)
COC(=O)[C@H]1[C@H](CO)[C@H]2Cn3c(ccc(C4=CCCCC4)c3=O)[C@H]2N1CCC(F)(F)F	none (no result: NSD2 inh, PfHsp90 set2)
Cc1noc(C)c1S(=O)(=O)Nc1ccc2c(c1)C(=O)N([C@@H](C)CO)C[C@H](C)[C@@H](CN(C)Cc1ccc(C(F)(F)F)cc1)OCCCC[C@H](C)O2	SIRT5 inh 24! (no result: NSD2 inh, PfHsp90 set2)
O=C(Nc1ccccc1)N1C[C@@H]2[C@H](c3ccccc31)[C@@H](CO)N2CC1CCCC1	SIRT5 inh 19 (no result: NSD2 inh, PfHsp90 set2)
CC(C)C#Cc1cnc2c(c1)C(=O)N([C@@H](C)CO)C[C@H](C)[C@H](CN(C)C(=O)c1ccccc1)O2	SIRT5 inh 17 (no result: NSD2 inh, PfHsp90 set2)
CS(=O)(=O)Nc1ccc2c(c1)[C@@H]1C[C@H](CC(=O)N3CCOCC3)O[C@@H](CO)[C@@H]1O2	none (no result: NSD2 inh, PfHsp90 set2)
COc1cccc(NC(=O)Nc2ccc3c(c2)C(=O)N(C)C[C@@H](OC)[C@@H](C)CN(C)[C@H](C)CO3)c1	none (no result: NSD2 inh, PfHsp90 set2)
CN(C(=O)CCc1nnc(CCCCc2ccccc2)o1)C1CC(C)(C)NC(C)(C)C1	SIRT5 inh 27
COc1ccccc1NC(=O)N(C)C[C@H]1Oc2ncc(C#CC(C)C)cc2C(=O)N([C@@H](C)CO)C[C@@H]1C	SIRT5 inh 16 (no result: NSD2 inh, PfHsp90 set2)
O=C(C[C@H]1CC[C@H]2[C@@H](COC[C@H](O)CN2C(=O)Cc2ccccc2)O1)NC1CCC1	none (no result: NSD2 inh, PfHsp90 set2)
CCCOc1ccc(C(O)C(CN2CCOCC2)c2ccccc2)cc1 (centres undefined)	none
CO[C@H]1CN(C)C(=O)c2cc(NC(=O)C3CCC3)ccc2OC[C@@H](C)N(Cc2ccc(F)cc2)C[C@H]1C	none (no result: NSD2 inh, PfHsp90 set2)
CC(C)N(C(=O)[C@H]1C[C@H](CC(=O)NC(C)(C)C)C(=O)N2CCc3c([nH]c4cc(-c5ccco5)ccc34)[C@]12C)C(C)C	SIRT5 inh 27.0 (no result: NSD2 inh)
COc1ccc2c3c([nH]c2c1)[C@H](CO)N(Cc1ccncc1)CC31CCN(C(=O)CN(C)C)CC1	none (no result: ARNT TACC3 PPI, NSD2 inh, PfHsp90 set2)
CNc1ccc(Br)cc(C(=O)/C=C/c2cc(OC)ccc2OC)c1=O	none (no result: SIRT5 inh, Casp6 inh)
C#CCOCCOCCOCCNc1nc(N2CCN(C(=O)CCCCCCCCCCNC(=O)Cn3cc(C[C@@H](C)O)nn3)CC2)nc(N2CCN(C(=O)CCCCCCCCCCNC(=O)[C@H](CO)n3cc(CCCSC)nn3)CC2)n1	SIRT5 inh 20 (no result: NSD2 inh)
O=C(N[C@@H]1CC[C@H](CCNC(=O)c2ccccc2F)O[C@@H]1CO)c1ccc2c(c1)OCO2	none (no result: NSD2 inh, PfHsp90 set2)
CCCN1CCCc2cc(CN)ccc21	ARNT TACC3 PPI 31.9 (no result: SIRT5 inh, Casp6 inh, NSD2 inh)
O=S(=O)(c1ccc(Cl)nc1)N1CCCCC1	none

From PubChem
